Source: PubChem BioAssay
Inconclusive results are not listed. Calls of active or inactive are those of the source.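 The calls were made as follows, unless noted: active = aptamer binding inhibition above 30%, about 3 SD of noise from non-fluorescent compounds; inactive = inhibition at or below 30%.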

How the values were obtained:
[1] = yeast TOR pathway RPL19A-GFP modulators, primary screen, cell-based, S. cerevisiae, multiplex flow cytometry (AID 1862; in the data active = percent of DMSO control GFP below about 86%;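 also: lower values mimic rapamycin by blocking the RPL19A rise seen in DMSO cells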); conditions: S. cerevisiae RPL19A-GFP strain, flow cytometry fluorescence, 3 h; at 10 µM; stronger effect = lower value
[2] = modulators of MEP2-GFP levels in yeast, primary screen, S. cerevisiae, multiplex flow cytometry (AID 1867;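 active = GFP response, as percent of the DMSO control, above the screen-wide mean plus 3 SD, about 139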;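 also: median GFP channel fluorescence of barcode-gated MEP2-GFP cells measured by flow cytometry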); conditions: S. cerevisiae MEP2-GFP strain, 3 h, at 10 µM, stronger effect = higher value, 100% means same as DMSO wells
[3] = modulators of CIT2-GFP expression in yeast, primary screen, S. cerevisiae, GFP fusion, multiplex flow cytometry (AID 1870;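 active = percent response above a set limit, the screen-wide mean plus 3 SD, cut at about 130% in these data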;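 also: barcoded CIT2-GFP strain pooled with four other GFP strains with rapamycin as positive control; median GFP fluorescence per well over plate mean of DMSO wells so 100% = DMSO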); conditions: 3 h, at 10 µM, stronger effect = higher value
[4] = modulators of LAP4-GFP expression in yeast, primary screen, S. cerevisiae, multiplex flow cytometry (AID 1873;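 active = GFP signal, as percent of the solvent control, above the screen mean plus 3 SD, about 149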); conditions: 3 h, at 10 µM, stronger effect = higher value
[5] = modulators of AGP1-GFP expression in yeast TOR pathway, primary screen, cell-based, multiplex flow cytometry, S. cerevisiae (AID 1887;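 active = GFP signal above the screen-wide mean plus 3 SD, that is over about 124.5% of the solvent control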;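 also: AGP1-GFP fusion strain of S. cerevisiae within a five-strain barcoded multiplex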); conditions: 3 h, at 10 µM, stronger effect = higher value
[6] = inhibitors of CD8+ T cell-vesicle binding, pilot screen, LFA-1/ICAM-1 modulator project, MLPCN validation set, flow cytometry (AID 2523;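 active = response below a set limit, under 55% cells CD8-positive and vesicle-bound, and CD8 cells' 90th-percentile brightness under 279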;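 as to vesicle binding response: mean PE anti-B7-1 fluorescence of CD8+ cells relative to row control; 100% = QL9-loaded vesicles with DMSO vehicle in the same plate row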); conditions: 2C mouse CD8+ T cells, at 7 µM, stronger effect = lower value; double positive events: measured here: CD8+/vesicle+ event percentage
[7] = target: Integrin beta-1 (Homo sapiens) + Integrin alpha-4 (Homo sapiens) (UniProt P13612+P05556); test: inhibition of HUTS-21 binding to VLA-4, pilot screen, VLA-4 allosteric modulator project, U937 cells, HUTS-21 mAb, flow cytometry, validation set (AID 2674;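 active = inhibition above 50%, about 3 SD of the validation set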;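 also: antibody binding induced by the VLA-4 ligand LDV present at three times its Kd; 0% = LDV ligand with antibody and no compound and 100% = antibody without LDV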); conditions: HUTS-21 LIBS mAb binding, at 6.7 µM, stronger effect = higher value, binding induced by LDV ligand
[8] = superoxide lowering in aged yeast cells, pilot screen, validation compound set (AID 2706;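 active = superoxide response below 65% of plate, a cut near 3 SD across the whole screen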;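 also: yeast exposed to compound for one week at 30 degrees C before staining; 100% = mean of all compound wells on the same plate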); conditions: S. cerevisiae aging, superoxide DHE fluorescence; at 10 µM; stronger effect = lower value
[9] = target: Beta-adrenergic receptor kinase 1 (Homo sapiens) (UniProt P25098); test: GRK2 binders displacing RNA aptamer, biochemical, validation, human GRK2, bead flow cytometry (AID 488806); conditions: bead-bound GRK2, FAM-aptamer displacement, at 10 µM, stronger effect = higher value
[10] = target: Beta-2 adrenergic receptor (Homo sapiens) (UniProt P07550); test: beta2AR agonists driving receptor internalization, pilot screen, cell-based, FAP fluorogen, flow cytometry, validation set (AID 504459;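 active = percent response above 42, roughly 3 SD of non-fluorescent test compounds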;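 also: agonist-driven loss of surface beta2AR via internalization measured by FAP dye flow cytometry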); conditions: Am2.2-beta2AR cells, FAP surface receptor flow cytometry; at 10 µM; stronger effect = higher value
[11] = target: AP-2 complex subunit beta (Homo sapiens) (UniProt P63010); test: inhibitors of arrestin peptide binding to AP2, pilot screen, biochemical, validation set, GST-AP2 beads, flow cytometry (AID 504541;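 active = inhibition above 54%, about 3 SD of non-fluorescent compounds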;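 also: AP2 carries R879A mutation and is captured from E. coli lysate; bead-bound FITC arrestin peptide fluorescence measuring arrestin peptide binding to AP2; 0% = DMSO wells and 100% = excess unlabeled arrestin peptide control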); conditions: FITC arrestin peptide, at 10 µM, stronger effect = higher value, AP2 beta2 appendage fragment, R879A mutant
[12] = yeast V-ATPase proton transport modulators, S. cerevisiae, pHLuorin, HTS validation (AID 504600; in the data active = response above about 15%;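 also: plate controls were DMSO for no effect and reference compound for full effect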); conditions: S. cerevisiae pHLuorin cytosolic pH, at 10 µM, stronger effect = higher value
[13] = tested on: anti-desmoglein-3 scFv antibody binding to human DSG3; test: inhibitors of anti-DSG3 scFv binding to DSG3, pilot screen, biochemical, validation compound set, bead-based, flow cytometry (AID 588368;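 active = binding below the plate cutoff, the plate median minus 3 SD, with a reading above zero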;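 also: signal is the median channel fluorescence of bead-bound GFP antibody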); conditions: Protein G beads, DSG3-Fc, scFv-GFP binding, at 10 µM, stronger effect = lower value
[14] = inhibitors of fungal efflux pumps CDR1, CDR2, MDR1, pilot screen, validation compound set, multiplex, phenotypic (AID 588506;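 active = efflux inhibition above 0.42, the validation set average plus 4 SD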;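 also: Nile Red retained in cells so higher fluorescence means more efflux inhibition; 0 = negative control wells and 1 = enniatin B 25 µM full block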); conditions: S. cerevisiae pump-expressing triplex, Nile Red efflux flow cytometry; at 10 µM; stronger effect = higher value; the pumps come from Candida albicans
[15] = target: ATP-binding cassette sub-family B member 6 (Homo sapiens) (UniProt Q9NP58); test: ABCB6 transporter inhibitors, pilot screen, K562-ABCB6 cells, flow cytometry, validation set (AID 588550;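 active = inhibition above the screen-wide mean plus 3 SD, about 51%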;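 also: 0% = DMSO wells and 100% = benzethonium chloride 70 µM positive control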); conditions: K562-ABCB6 porphyrin accumulation, 1 h, at 10 µM, stronger effect = higher value
[16] = promoters of myeloid differentiation in arrested cells, primary screen, cell-based, GFP/MAC1 double positive, flow cytometry, validation set (AID 588685;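 active = differentiation response of at least 50%, scaled between solvent and reference control, from cells with both markers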;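 also: compound exposure lasts four days before antibody staining and flow analysis; 0% = DMSO wells and 100% = 5 µM fulvestrant positive control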); conditions: ER-HoxA9 marrow cells, stronger effect = higher value, normalized: vehicle 0, fulvestrant 100

Sequence of Beta-2 adrenergic receptor (Homo sapiens) (P07550 whole entry, looked up): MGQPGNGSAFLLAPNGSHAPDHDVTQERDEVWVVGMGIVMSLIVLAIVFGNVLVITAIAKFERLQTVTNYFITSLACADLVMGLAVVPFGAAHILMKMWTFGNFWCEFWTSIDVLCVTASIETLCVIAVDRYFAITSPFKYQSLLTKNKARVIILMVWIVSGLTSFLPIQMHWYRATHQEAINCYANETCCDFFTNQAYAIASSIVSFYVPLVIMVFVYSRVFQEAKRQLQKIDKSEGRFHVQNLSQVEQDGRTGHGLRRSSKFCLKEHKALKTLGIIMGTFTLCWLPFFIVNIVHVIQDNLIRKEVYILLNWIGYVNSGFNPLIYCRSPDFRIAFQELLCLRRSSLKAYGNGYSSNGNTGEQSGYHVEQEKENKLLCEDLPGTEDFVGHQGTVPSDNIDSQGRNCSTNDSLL
Sequence of AP-2 complex subunit beta (Homo sapiens) (P63010 whole entry, looked up, the tested form may be a part, one chain of several): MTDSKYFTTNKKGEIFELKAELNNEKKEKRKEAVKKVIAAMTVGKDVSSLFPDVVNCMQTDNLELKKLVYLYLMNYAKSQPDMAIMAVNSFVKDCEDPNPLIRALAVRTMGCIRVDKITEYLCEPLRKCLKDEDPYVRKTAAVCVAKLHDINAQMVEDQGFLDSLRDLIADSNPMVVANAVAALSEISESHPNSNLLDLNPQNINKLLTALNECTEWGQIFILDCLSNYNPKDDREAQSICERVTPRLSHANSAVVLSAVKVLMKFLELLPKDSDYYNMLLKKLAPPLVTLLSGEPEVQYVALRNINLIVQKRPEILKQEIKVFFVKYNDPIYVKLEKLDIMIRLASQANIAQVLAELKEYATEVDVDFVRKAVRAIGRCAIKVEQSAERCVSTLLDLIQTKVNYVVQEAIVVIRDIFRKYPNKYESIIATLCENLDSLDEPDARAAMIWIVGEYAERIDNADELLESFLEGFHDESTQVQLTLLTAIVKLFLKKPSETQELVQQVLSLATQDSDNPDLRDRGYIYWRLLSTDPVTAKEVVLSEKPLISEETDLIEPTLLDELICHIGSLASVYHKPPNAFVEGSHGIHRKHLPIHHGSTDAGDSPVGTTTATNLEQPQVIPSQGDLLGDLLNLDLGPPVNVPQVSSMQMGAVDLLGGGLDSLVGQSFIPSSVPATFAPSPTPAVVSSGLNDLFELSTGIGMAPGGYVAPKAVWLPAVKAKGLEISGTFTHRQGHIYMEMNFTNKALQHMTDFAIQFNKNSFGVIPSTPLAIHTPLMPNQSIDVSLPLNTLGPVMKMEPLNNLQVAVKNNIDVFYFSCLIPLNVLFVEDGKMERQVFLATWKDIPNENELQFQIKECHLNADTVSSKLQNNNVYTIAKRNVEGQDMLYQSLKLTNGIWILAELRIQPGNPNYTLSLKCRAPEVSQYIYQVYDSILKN
Sequence of Beta-adrenergic receptor kinase 1 (Homo sapiens) (P25098 whole entry, looked up): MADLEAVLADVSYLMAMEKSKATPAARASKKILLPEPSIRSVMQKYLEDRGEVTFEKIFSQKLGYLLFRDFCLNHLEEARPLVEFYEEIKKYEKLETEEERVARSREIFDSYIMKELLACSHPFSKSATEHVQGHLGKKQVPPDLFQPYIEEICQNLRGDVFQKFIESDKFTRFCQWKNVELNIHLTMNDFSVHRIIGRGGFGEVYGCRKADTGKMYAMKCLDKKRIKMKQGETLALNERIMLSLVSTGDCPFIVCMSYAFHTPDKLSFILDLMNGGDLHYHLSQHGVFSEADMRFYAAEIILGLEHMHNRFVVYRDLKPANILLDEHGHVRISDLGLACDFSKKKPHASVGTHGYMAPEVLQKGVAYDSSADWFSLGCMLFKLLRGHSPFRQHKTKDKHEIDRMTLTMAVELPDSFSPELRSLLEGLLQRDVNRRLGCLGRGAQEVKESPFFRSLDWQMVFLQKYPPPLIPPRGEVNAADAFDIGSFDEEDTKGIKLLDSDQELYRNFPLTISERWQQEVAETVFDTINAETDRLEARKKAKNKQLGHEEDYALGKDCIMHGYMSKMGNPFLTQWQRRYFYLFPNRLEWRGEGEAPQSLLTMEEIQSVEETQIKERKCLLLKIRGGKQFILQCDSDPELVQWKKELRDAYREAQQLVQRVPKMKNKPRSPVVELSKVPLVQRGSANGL
Sequence of ATP-binding cassette sub-family B member 6 (Homo sapiens) (Q9NP58 whole entry, looked up): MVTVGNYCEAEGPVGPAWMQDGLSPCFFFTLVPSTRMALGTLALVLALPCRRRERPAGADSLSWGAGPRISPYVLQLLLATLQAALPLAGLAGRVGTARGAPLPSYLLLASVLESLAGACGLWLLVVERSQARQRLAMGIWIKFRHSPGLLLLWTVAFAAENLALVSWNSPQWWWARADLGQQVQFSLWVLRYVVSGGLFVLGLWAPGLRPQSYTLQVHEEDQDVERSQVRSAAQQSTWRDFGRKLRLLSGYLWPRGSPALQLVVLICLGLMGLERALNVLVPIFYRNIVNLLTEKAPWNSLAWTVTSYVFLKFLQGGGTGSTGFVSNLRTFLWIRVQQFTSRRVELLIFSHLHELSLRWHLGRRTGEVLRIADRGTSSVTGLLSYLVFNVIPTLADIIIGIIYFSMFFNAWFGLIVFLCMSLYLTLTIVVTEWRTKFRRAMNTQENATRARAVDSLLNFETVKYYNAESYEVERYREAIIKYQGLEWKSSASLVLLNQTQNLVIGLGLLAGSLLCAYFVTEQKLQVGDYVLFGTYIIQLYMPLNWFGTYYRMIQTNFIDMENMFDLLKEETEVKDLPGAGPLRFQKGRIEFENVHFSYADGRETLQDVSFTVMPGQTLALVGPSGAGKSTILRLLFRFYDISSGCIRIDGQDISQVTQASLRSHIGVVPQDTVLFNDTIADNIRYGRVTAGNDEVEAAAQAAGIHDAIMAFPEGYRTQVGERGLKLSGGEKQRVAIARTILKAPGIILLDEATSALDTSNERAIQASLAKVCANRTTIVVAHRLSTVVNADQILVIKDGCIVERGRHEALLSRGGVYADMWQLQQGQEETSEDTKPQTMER
Sequence of Integrin beta-1 (Homo sapiens) + Integrin alpha-4 (Homo sapiens) (P05556 whole entry, looked up): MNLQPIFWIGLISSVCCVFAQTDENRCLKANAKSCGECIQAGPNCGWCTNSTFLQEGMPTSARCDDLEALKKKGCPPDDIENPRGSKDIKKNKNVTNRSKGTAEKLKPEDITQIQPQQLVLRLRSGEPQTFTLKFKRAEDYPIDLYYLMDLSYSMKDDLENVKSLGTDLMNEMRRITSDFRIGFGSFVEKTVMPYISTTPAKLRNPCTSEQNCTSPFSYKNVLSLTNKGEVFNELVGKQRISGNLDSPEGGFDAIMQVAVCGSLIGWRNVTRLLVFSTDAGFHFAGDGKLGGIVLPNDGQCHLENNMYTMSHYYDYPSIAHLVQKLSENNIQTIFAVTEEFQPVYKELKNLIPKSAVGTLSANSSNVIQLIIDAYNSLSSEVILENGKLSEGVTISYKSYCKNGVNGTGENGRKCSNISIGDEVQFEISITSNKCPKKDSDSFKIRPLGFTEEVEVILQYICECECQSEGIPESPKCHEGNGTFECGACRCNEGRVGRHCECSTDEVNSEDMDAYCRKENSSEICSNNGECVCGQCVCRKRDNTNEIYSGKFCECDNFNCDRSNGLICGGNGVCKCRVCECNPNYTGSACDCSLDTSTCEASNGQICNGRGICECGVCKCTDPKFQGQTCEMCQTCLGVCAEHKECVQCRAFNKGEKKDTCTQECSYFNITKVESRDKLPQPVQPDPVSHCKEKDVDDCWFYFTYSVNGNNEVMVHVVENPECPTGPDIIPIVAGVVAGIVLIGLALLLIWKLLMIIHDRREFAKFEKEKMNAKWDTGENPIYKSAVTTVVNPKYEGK
Sequence of Integrin beta-1 (Homo sapiens) + Integrin alpha-4 (Homo sapiens) (P13612 whole entry, looked up): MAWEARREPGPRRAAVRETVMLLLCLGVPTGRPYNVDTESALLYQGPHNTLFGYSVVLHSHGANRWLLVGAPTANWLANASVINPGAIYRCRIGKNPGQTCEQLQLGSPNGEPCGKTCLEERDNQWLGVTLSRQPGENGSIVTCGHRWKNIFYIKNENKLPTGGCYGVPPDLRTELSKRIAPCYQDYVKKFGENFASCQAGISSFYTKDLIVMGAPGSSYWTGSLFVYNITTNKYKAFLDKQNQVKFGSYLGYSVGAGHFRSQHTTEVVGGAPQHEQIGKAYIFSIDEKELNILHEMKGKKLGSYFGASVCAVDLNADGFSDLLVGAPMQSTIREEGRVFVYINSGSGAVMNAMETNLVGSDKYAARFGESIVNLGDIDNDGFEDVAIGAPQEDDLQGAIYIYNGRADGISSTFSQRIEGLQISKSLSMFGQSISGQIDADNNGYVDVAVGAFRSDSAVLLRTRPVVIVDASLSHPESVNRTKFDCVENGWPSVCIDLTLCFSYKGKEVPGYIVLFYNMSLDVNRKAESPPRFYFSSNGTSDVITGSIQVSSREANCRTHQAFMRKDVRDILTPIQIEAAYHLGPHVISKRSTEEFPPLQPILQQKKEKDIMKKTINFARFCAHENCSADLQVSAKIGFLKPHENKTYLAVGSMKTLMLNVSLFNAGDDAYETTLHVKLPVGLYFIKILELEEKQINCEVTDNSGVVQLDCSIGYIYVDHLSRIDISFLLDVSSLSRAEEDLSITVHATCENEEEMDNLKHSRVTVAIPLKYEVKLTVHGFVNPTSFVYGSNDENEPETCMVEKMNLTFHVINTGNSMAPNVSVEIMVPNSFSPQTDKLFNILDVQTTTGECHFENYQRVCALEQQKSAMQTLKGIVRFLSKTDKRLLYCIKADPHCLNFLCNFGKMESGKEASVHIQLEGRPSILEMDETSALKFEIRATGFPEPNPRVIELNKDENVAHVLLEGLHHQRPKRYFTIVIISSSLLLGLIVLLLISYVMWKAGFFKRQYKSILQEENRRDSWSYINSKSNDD

SMILES	percent of DMSO control GFP [1]	GFP response vs DMSO [2]	percent response of DMSO control [3]	GFP response vs DMSO [4]	GFP response, % of DMSO [5]	double positive events [6] [%]	vesicle binding response [6]	inhibition [7]	superoxide response (% of plate) [8]	aptamer binding inhibition [9]	response [10]	inhibition [11]	response [12]	binding (% of control) [13]	efflux inhibition (fraction of control) [14]	inhibition [15]	differentiation response [16]
COc1ccccc1NC(=O)C12CCC(C)(C(=O)C1)C2(C)C (stereo not drawn)	99.3% (inactive)	105% (inactive)	102% (inactive)	124% (inactive)	109% (inactive)	63.5	173% (inactive)	-2.82% (inactive)	121% (inactive)	5% (inactive)	-14.9% (inactive)	15.9% (inactive)	-0.35% (inactive)	102% (inactive)	0 (inactive)	1% (inactive)	-4% (inactive)
CC(=O)N(CCC1(c2ccc(C)cc2)CCOC(C(C)C)C1)Cc1ccco1 (stereo not drawn)	93.9% (inactive)	108% (inactive)	116% (inactive)	82% (inactive)	96.6% (inactive)	46.3	74.9% (active)	-16.8% (inactive)	99.9% (inactive)	-4% (inactive)	-3.21% (inactive)	3.24% (inactive)	-0.03% (inactive)	99.6% (inactive)	0.05 (inactive)	9% (inactive)	-1.64% (inactive)
CCc1cc2c(C)cc(=O)oc2cc1OC(=O)C1CCCN1C(=O)OC(C)(C)C (stereo not drawn)	103% (inactive)	95.2% (inactive)	110% (inactive)	82% (inactive)	96.3% (inactive)	57.4	247% (inactive)	0.94% (inactive)	92.9% (inactive)	2% (inactive)	19.6% (inactive)	-11.6% (inactive)	1.36% (inactive)	103% (inactive)	-0.03 (inactive)	6% (inactive)	-20% (inactive)
O=C(N1CCCC1)C12CC3CC(C1)CC(C(=O)N1CCCC1)(C3)C2	99.5% (inactive)	103% (inactive)	101% (inactive)	124% (inactive)	101% (inactive)	59.6	219% (inactive)	9.13% (inactive)	104% (inactive)	-1% (inactive)	-2.88% (inactive)	-3.27% (inactive)	0.92% (inactive)	101% (inactive)	0.15 (inactive)	3% (inactive)	-7.2% (inactive)
COc1ccc2c(c1OC)C(=O)OC2C1c2c(cc3c(c2OC)OCO3)CCN1C (stereo not drawn)	97.8% (inactive)	100% (inactive)	104% (inactive)	91.4% (inactive)	95.7% (inactive)	60.2	230% (inactive)	11% (inactive)	92.5% (inactive)	5% (inactive)	-9.24% (inactive)	-5.89% (inactive)	-1.48% (inactive)	96.4% (inactive)	-0.29 (inactive)	-1% (inactive)	-2.69% (inactive)
S=C(NCCOCCOCCNC(=S)Nc1ccccc1)Nc1ccccc1	98.6% (inactive)	103% (inactive)	86.3% (inactive)	108% (inactive)	97.4% (inactive)	64.8	250% (inactive)	-22.3% (inactive)	134% (inactive)	3% (inactive)	2.38% (inactive)	-17% (inactive)	6.24% (inactive)	99.9% (inactive)	0.55 (active)	4% (inactive)	5.6% (inactive)
CC1(C)CC(CNCCC(c2ccc(F)cc2)c2ccco2)CCO1 (stereo not drawn)	96.1% (inactive)	110% (inactive)	106% (inactive)	82.5% (inactive)	103% (inactive)	93.3	272% (inactive)	3.55% (inactive)	87.8% (inactive)	3% (inactive)	4.87% (inactive)	0.76% (inactive)	5.44% (inactive)	104% (inactive)	0.12 (inactive)	11% (inactive)	-4.09% (inactive)
C#CCOc1ccc2c(C)cc(=O)oc2c1	105% (inactive)	93% (inactive)	107% (inactive)	77.6% (inactive)	98.9% (inactive)	60.4	603% (inactive)	3.7% (inactive)	98% (inactive)	4% (inactive)	-1.57% (inactive)	-7.76% (inactive)	-0.49% (inactive)	99.7% (inactive)	0.36 (inactive)	0% (inactive)	16.9% (inactive)
CC12CCC(C(=O)NCc3ccccn3)(OC1=O)C2(C)C (stereo not drawn)	102% (inactive)	103% (inactive)	103% (inactive)	98% (inactive)	103% (inactive)	61.8	167% (inactive)	1.59% (inactive)	92.4% (inactive)	0% (inactive)	-3.72% (inactive)	6.09% (inactive)	-2.31% (inactive)	104% (inactive)	-0.24 (inactive)	33% (inactive)	5.67% (inactive)
